# Bioassay records as filed in PubChem BioAssay.
# The list is not random: actives were taken first. Their share in the collection is about 1.2%.
# COUP-TFII inh: inhibitors of human COUP-TFII (NR2F2); P24468; HEK293T NGFI-A luciferase reporter, luminescence; inhibition, % at 8.6 µM; 0.7% of 370,000 active;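 active means inhibition above a per-plate cutoff, mean inhibition of test wells between control levels plus 3 SD, cut at about 38% in these data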;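 further: cells cotransfected with COUP-TFII expression vector driving the NGFI-A reporter; 0% = median of COUP-TF2 test wells and 100% = reporter-only cells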
# NR5A2 inv ag: suppresses constitutive activity of human LRH-1; O00482; HEK293T StAR-luciferase reporter, LRH-1 transfected, 24 h; inhibition, % at 3.6 µM; 0.13% of 360,000 active; AID 602396;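 active means inhibition above the mean inhibition of all tested compounds plus 3 SD, cut at about 73% in these data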;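 further: 0% = DMSO wells and 100% = reporter-only cells lacking LRH-1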
# Target sequence (O00482 whole entry, looked up): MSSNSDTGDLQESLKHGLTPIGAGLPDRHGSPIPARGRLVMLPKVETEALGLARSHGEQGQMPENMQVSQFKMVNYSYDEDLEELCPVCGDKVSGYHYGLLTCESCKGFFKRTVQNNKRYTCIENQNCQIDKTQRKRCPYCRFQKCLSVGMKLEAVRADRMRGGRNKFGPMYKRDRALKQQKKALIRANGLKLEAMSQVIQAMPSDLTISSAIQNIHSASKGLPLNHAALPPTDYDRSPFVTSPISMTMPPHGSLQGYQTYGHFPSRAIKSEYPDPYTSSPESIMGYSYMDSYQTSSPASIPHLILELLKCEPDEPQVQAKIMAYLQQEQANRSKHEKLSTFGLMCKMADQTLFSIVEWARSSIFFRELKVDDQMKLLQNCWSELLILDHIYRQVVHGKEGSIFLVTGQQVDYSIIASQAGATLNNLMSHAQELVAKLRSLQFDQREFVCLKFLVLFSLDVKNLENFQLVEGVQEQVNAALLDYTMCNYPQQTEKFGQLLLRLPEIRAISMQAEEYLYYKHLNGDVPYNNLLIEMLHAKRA
# NCOA1 inh: inhibits human SRC1 coactivator; 0.12% of 360,000 active; inhibition, % at 3.6 µM; Q15788; HEK293 GAL4-SRC1 luciferase reporter, luminescence; AID 588354;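 active means inhibition above the campaign mean plus 3 SD, with each screening campaign given its own cutoff, cut at about 60% in these data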;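 further: 0% = DMSO treated cells and 100% = gossypol at 36 µM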
# NCOA2 inhibitor: human SRC2 (NCOA2) inhibition; Q15596; HEK293 GAL4-SRC2 luciferase reporter, luminescence; inhibition, % at 9 µM; 0.17% of 370,000 active; AID 651957;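 active means inhibition above the mean inhibition of all tested compounds plus 3 SD, set per campaign, cut at about 52% in these data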;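 further: 0% = DMSO treated cells and 100% = cells given Gossypol at 36 µM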
# Gli-Sufu block: Gli-Sufu pathway antagonism; AID 588413; 0.74% of 340,000 active; inhibition, % at 5 µM; Sufu-KO-LIGHT fibroblasts, Gli luciferase reporter luminescence;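 active means inhibition above about 55%, limit read from the data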;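 further: 0% = DMSO-treated cells and 100% = wells with medium but no cells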
# SRC3 inh: inhibitors of human steroid receptor coactivator 3 (SRC3) | inhibition, % at 3.6 µM | 0.17% of 360,000 active | Q9Y6Q9 | AID 588352 | HEK293 GAL4-SRC3 luciferase reporter, luminescence;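 active means inhibition above a per-campaign cutoff, the mean of all compounds plus 3 SD, cut at about 60% in these data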;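 further: 0% = DMSO-treated cells and 100% = gossypol-treated cells at 36 µM; higher means less SRC3-driven luciferase light from the GAL4 reporter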
# Gli antag conf: confirmation of Gli-SUFU pathway antagonists; shares compounds with Gli-Sufu block; Sufu-KO-LIGHT cells, Gli luciferase reporter, luminescence; inhibition, % at 5 µM; 40% of 2,500 active;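 active means mean inhibition at 5 µM reaching about 45%, limit read from the data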;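 further: plate controls were DMSO-treated cells for no effect and wells lacking cells for full effect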
# Gli cytotox: cytotoxicity counter-screen for Gli-SUFU antagonists | shares compounds with Gli-Sufu block | Sufu-KO-LIGHT cells cytotoxicity, ATP luminescence | cytotoxicity, % at 5 µM | 32% of 2,500 active | AID 651994;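 active means mean cytotoxicity at 5 µM above about 25%, limit read from the data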;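 further: cells exposed to compound overnight for roughly 16 to 18 hours; plate controls were DMSO wells with cells for no effect and medium without cells for full effect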
# Wnt3a counter: Wnt3a reporter inhibition counter-screen; shares compounds with Gli-Sufu block; Wnt-LIGHT cells, Wnt3a-driven luciferase reporter, luminescence; inhibition, % at 6.25 µM; 20% of 2,500 active; AID 651995;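 active means mean inhibition above about 25%, limit read from the data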
# The depositor's hits bear a star; nt = no result given.
SMILES,COUP-TFII inh,NR5A2 inv ag,NCOA1 inh,NCOA2 inhibitor,Gli-Sufu block,SRC3 inh,Gli antag conf,Gli cytotox,Wnt3a counter
CN(C)c1nc(-c2ccccn2)nnc1-c1ccccc1,-29,32,-11,18,66*,11,66*,24,72*
O=C(C1CCC(C(=O)N2CCCCC2)CC1)N1CCCCC1 (stereo not drawn),-19,2,20,0,-14,21,nt,nt,nt
Cc1ccc(OCc2nn3c(C4CCCCC4)nnc3s2)cc1,-22,nt,nt,-16,nt,nt,nt,nt,nt
CCC[C@H]1[C@@H](NC(=O)c2ccc(Cl)cc2)CC[C@@]23CCCN2C(=O)CCC[C@@H]13,7,nt,nt,nt,nt,nt,nt,nt,nt
O=C(CCn1nnc2ccccc21)N1CCN(c2cccc(C(F)(F)F)c2)CC1,-12,nt,nt,0,nt,nt,nt,nt,nt
COc1ccc(C(=O)C2(C(=O)NCc3ccccc3)CC(c3ccccn3)=NO2)cc1 (stereo not drawn),-2,nt,nt,-28,nt,nt,nt,nt,nt
O=C(O)Cc1csc(Nc2cccc(Cl)c2)n1,-9,-18,-21,-15,69*,-2,13,20,-31
CCOC(=O)N1C/C(=C\c2ccccc2)C(=O)/C(=C/c2ccccc2)C1,28,-2,4,-140,-11,26,nt,nt,nt
COc1cccc2sc(=NC(=O)CS(=O)(=O)c3ccccc3)n(C)c12,-1,14,-21,-15,nt,-18,nt,nt,nt
Fc1ccc(Cn2ccc3ccc(-c4ccc5ccn(Cc6ccc(F)cc6)c5c4)cc32)cc1,-30,nt,nt,-42,nt,nt,nt,nt,nt
COc1cccc(N2CCN(CC(=O)NCc3ccc(F)cc3)CC2)c1,-14,nt,nt,1,nt,nt,nt,nt,nt
Cn1c(=O)c2c(nc(NCc3ccc4c(c3)OCO4)n2Cc2ccccc2)n(C)c1=O,6,17,7,-8,64*,2,62*,32*,8
COc1cccc(N2CCN(CC(=O)NCc3c(F)cccc3F)CC2)c1,-3,nt,nt,7,nt,nt,nt,nt,nt
Cc1ccc(NC(=O)C2CC3CCC2C3)cc1 (stereo not drawn),-8,nt,nt,nt,nt,nt,nt,nt,nt
CCOC(=O)c1cc2sccc2n1CC(=O)OC(C)C,3,28,0,1,6,11,nt,nt,nt
O=c1ccc(-c2ccc(S(=O)(=O)NCC3CCN(Cc4cccc(F)c4)CC3)s2)n[nH]1,-11,0,2,-15,59*,19,13,22,-5
C[C@H](NC(=O)[C@@H]1CCC(=O)N1Cc1ccco1)c1ccccc1,-8,7,1,-1,68*,1,12,-9,-3
COc1cccc(/C=C2\CC3(OC(=O)c4ccc(F)cc4)CCCN2C3)c1 (stereo not drawn),7,nt,nt,-18,nt,nt,nt,nt,nt
Cc1ccccc1CNC(=O)CCNS(=O)(=O)c1ccc(OC(F)(F)F)cc1,6,6,-11,11,94*,6,12,23,-26
C[C@H](O)[C@@H]1C(=O)N2CCc3c([nH]c4c(-c5ccccc5)cccc34)[C@@H]2C[C@@H]1N(C)C(=O)c1ccccc1F,-22,nt,nt,0,nt,nt,nt,nt,nt
CCN(CC)S(=O)(=O)c1ccc(C)c(NC(=S)N2CCN(Cc3ccc4c(c3)OCO4)CC2)c1,37,7,8,24,64*,-2,43,24,7
O=S(=O)(c1ccc(F)cc1)N1CCCC(CO)C1 (stereo not drawn),-3,15,12,2,52,11,12,2,-9
CCN(C(=O)[C@@H](C1CC1)[C@@H](O)c1ccc(Cl)cc1)c1ccccc1,13,nt,nt,-8,nt,nt,nt,nt,nt
Cc1ccc(CS(=O)(=O)CCC(=O)NCc2ccccc2Cl)cc1,21,-11,7,12,53,13,8,22,-16
COc1cc2c(cc1OC)C(C(=O)Nc1ccccc1N1CCN(C)CC1)C1c3ccccc3CCN1C2=O (stereo not drawn),-3,-5,-7,2,56*,8,34,20,-10
